Rows were chosen to be rich in hits. Some 21% of all compounds tested hit in one or more screens of this group.
AMA1 RON2 block: disrupts binding of P. falciparum AMA1 to RON2. AlphaScreen AMA1-biotinylated RON2 peptide binding. 360,000 tested, 0.2% active. Potency, µM (titrated, usually from 58.2 µM), without a hit: at the highest dose activity change, negative = inhibition, actives largely listed as inhibitors. AID 720542;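 also: potency is read from the fitted curve at half-maximal effect; 0% = vehicle wells and -100% = peptide control; nearly all actives have a fitted effect of over 45% in size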
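AMA1 (3D7) with his tag at 25 nM final met compounds first, then biotinylated RON2 peptide at 25 nM; detection used donor plus acceptor beads, 10 µg/mL apiece, read by AlphaScreen after 30 min at room temperature.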
Pf growth 48h: inhibits P. falciparum growth in the first generation, 48 h. AID 504832. P. falciparum luciferase growth in erythrocytes, 48 h. 310,000 tested, 5.9% active. Potency, µM (series often up to 28.7 µM), for the others: top-dose activity change, negative = inhibition, hits mostly inhibitors; also: potency is read from the fitted curve at half-maximal effect; % is scaled to controls: 0 for no effect and ±100 for the full control effect
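A one-generation exposure of luciferase-tagged malaria parasites in RPMI 1640/Albumax erythrocyte culture, 37 C and 5% CO2. Inhibition is inferred from decreased luminescence after adding detection reagent.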
Shiga inhibitor: blocks Shiga toxin action in Vero cells; Vero cells, Shiga toxin protein synthesis inhibition reporter; inhibition, % at 38.7 µM; 290,000 tested, 9.2% active; AID 2315; in the data active = inhibition mostly above about 28%, no sharp cut-off; inactive = mostly below about 43%; also: 0% is about no effect
Pf growth 96h: P. falciparum growth inhibition at 96 hours; P. falciparum luciferase reporter growth, 96 h; Potency, µM (doses to about 28.7 µM), inactives show at the highest dose activity change, negative = inhibition, hits mostly inhibitors; 320,000 tested, 6.9% active; AID 504834; also: potency is read from the fitted curve at half-maximal effect; % is scaled to controls: 0 for no effect and ±100 for the full control effect
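P. falciparum expressing integrated firefly luciferase grown in erythrocytes (2% hematocrit, 0.05% parasitemia final) with compounds for 96 hours at 37 C, 5% CO2. Growth inhibition read as loss of luminescence after adding luciferase detection reagent.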
HCV inh: inhibitors of hepatitis C virus infection; Huh7.5.1 HCVcc-Cre infection, luciferase reporter, 44 h; Potency, µM (titrated, usually from 41.8 µM), inactives show at the highest dose activity change, negative = inhibition, usual class: inhibitors; 340,000 tested, 3.4% active; AID 651820; also: potency is read from the fitted curve at half-maximal effect; % is scaled to controls: 0 for no effect and ±100 for the full control effect
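Cells seeded at 1,000/well and cultured 4 h, then compounds added followed by HCVcc-Cre virus (~0.5 moi). After 44 h further culture, luciferase substrate was added, plates held 15 min at room temperature, and luminescence read for 15 sec.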
CHX counter: counter-screen hit for Shiga toxin inhibitors, cycloheximide; AID 2314; max response, %; cell reporter, cycloheximide protein synthesis inhibition counterscreen; 300,000 tested, 12% active; in the data active = max response mostly above about 13%, no sharp cut-off; inactive = mostly below about 14%; also: read at 38.3 µM for the half of the compounds with a filed dose; 0% is about no effect
The depositor's hits bear a star; i = inactive; ? = inconclusive; . = no result shown; [ ] = remark or other dose. Unless noted, calls follow the shape of the dose curve; as a rule, active = well fitted curve in the direction sought with a large enough effect; inconclusive = small, poorly fitted or top-dose-only effect, or another doubt; inactive = no such curve, though single readings can be large; an effect the other way counts as inactive or inconclusive.

SMILES | AMA1 RON2 block | Pf growth 48h | Shiga inhibitor | Pf growth 96h | HCV inh | CHX counter
CN(Cc1ccccc1)c1ncnc2c1cnn2-c1ccccc1 | 13% | 73% | 98* | ? | ? | 55*
Cc1ccc(N(CC(=O)N2CCCCCC2)S(C)(=O)=O)cc1 | -6% | . | . | . | . | .
CC[C@]1(c2ccccc2)C(=O)N(C(=O)OC)N1C(=O)OC | 8% | 34% | -2 | 31% | -74% | 10
O=C(c1ccc(F)cc1)c1ccc(N2CCCCC2)cc1 | 37% | 88% | 97* | -13% | ? | 61*
CCCCC(C(=O)NC(C)(C)C)N(Cc1ccccc1Cl)C(=O)c1snc(C(N)=O)c1N (centres undefined) | -12% | 10µM* | -8 | 86% | -19% | 0
CCN(CC)S(=O)(=O)c1ccc(O)c(C(=O)OCC(=O)N2CCCc3ccccc32)c1 | -2% | . | . | . | . | .
CCCOc1ccc(N2CC(C(=O)Nc3ccccc3C(=O)NCc3ccco3)CC2=O)cc1 (centres undefined) | -2% | 9.3µM* | -11 | 16% | ? | 0
CS(=O)(=O)N(Cc1ccccc1Cl)c1ccc(C(=O)NCc2ccccn2)cc1 | 53% | ? | 1 | 10µM* | 9% | -7
O=C(N/N=C/c1cccs1)c1n[nH]c2c1CCC2 | 39% | 119% | 45* | ? | -12% | 33*
Oc1cccc(C=NNc2ccccn2)c1 | 1% | . | . | . | 0% | .
Cc1ccc(SCC(c2ccccc2)N2CCN(CCc3ccccc3)CCC2=O)cc1 (centres undefined) | . | . | 35* | . | . | 48*
Cc1sc2ncnc(N3CCC(C(=O)Nc4ccc(OC(F)F)c(Cl)c4)CC3)c2c1C | 5% | . | . | . | 20µM* | .
COc1ccc(-n2c(O)c(/C=N/NS(=O)(=O)c3ccc(C)cc3)c3ccccc3c2=O)cc1OC | -11% | ? | -11 | ? | 17% | -4
CCCCNCCS(=O)(=O)NCc1ccc(OC)cc1 | -6% | . | . | . | -15% | .
Cc1cccc(Cn2c(=O)c3c(nc4n3CCN4Cc3ccco3)n(C)c2=O)c1 | 0% | 9.3µM* | -3 | 5.9µM* | ? | 10
O=C(CSc1nnc(CNC(=O)c2ccco2)o1)Nc1cccc(F)c1 | 3% | 28% | -7 | 60% | 4% | 15
CN(N)c1ccc2c(C(F)(F)F)cc(C(F)(F)F)nc2n1 | 50% | -9% | -21 | 3% | 8% | -4
Cc1noc(C)c1C(=O)OCC(=O)c1cc(C)n(Cc2ccccc2Cl)c1C | -21% | 39% | 63* | . | 11µM* | 45*
O=C(O)c1ccc(-c2nc3ccccc3s2)o1 | 23% | 241% | 78* | i | 13% | 45*
NC(=O)NC1CCCc2c1[nH]c1ccc(Cl)cc21 (centres undefined) | -4% | 21% | 14 | -27% | 6.3µM* | -4
Cc1cccc(C)c1-n1nnnc1C(c1ccnc2ccccc12)N(Cc1ccccc1)Cc1ccccc1 (centres undefined) | 50% | . | . | . | . | .
CC(C)Oc1ccccc1/C=N/Nc1ccccc1[N+](=O)[O-] | 7.1µM* | ? | 87* | 8.3µM* | ? | 65*
Cc1cc(C(=O)OCC(=O)c2ccc(Br)s2)no1 | -13% | 2% | -3 | ? | 19% | 2
c1ncc(CCCC2CCNCC2)[nH]1 | . | . | 2 | . | . | -5
COc1cccc(Cl)c1NC(=O)N1CCN(c2cc(C)nc3ccccc23)CC1 | -14% | ? | 11 | ? | 10µM* | 2
SMILES | AMA1 RON2 block | Pf growth 48h | Shiga inhibitor | Pf growth 96h | HCV inh | CHX counter
Cc1ccc(-c2n[nH]c(=S)n2C)cc1 | 22% | 14% | -14 | 18% | 5% | -4
O=C(CN1C(=O)/C(=C/c2ccc(C(F)(F)F)cc2)Sc2ccccc21)NCCCN1CCOCC1 | -3% | 0% | 2 | -23% | 11µM* | 10
Cc1cc2nc(-c3ccc(F)cc3)c(Cc3cccc(Cl)c3)n2c(C)c1Br | 0% | . | . | . | . | .
CC1=C(C(=O)Nc2cccc(C(=O)NCc3ccc(F)cc3)c2)SCCO1 | 0% | -2% | -7 | ? | -18% | -7
CCC(=O)Nc1ccc(C(=O)n2nc(C)cc2C)cc1 | -1% | 40% | 9 | -8% | -1% | 12
Oc1ccc2ccccc2c1CN1CC2CCC(CC2)C1 | -4% | . | . | . | 6% | .
C(=C\c1ccco1)/c1nc2ccccc2[nH]1 | -6% | 18% | 70* | 0% | -10% | 50*
C=CCn1c(SCc2cc(=O)n3ccsc3n2)nc2ccccc2c1=O | 0% | 3% | -17 | 14% | -2% | 0
COc1ccc(CCN2C(=O)C3C4C=CC(C3C2=O)C2C(=O)N(CCc3ccc(OC)c(OC)c3)C(=O)C42)cc1OC (centres undefined) | 15% | . | 2 | ? | 4.5µM* | -6
C/C(=C\C(=O)OCCCCCCCCC(=O)O)C[C@@H]1OCC(C[C@H]2O[C@H]2[C@@H](C)[C@H](C)O)[C@@H](O)[C@H]1O (some centres undefined) | . | . | -5 | . | . | 1
CN(C)S(=O)(=O)c1ccc(C(=O)NN2C(=O)NC3(CCCCC3)C2=O)cc1 | 9% | ? | . | 22% | 11% | .
Cc1ccnc(NS(=O)(=O)c2cccs2)c1 | 2% | 13% | -16 | . | -20% | 3
COc1ccc(C2C(C(C)=O)=C(O)C(=O)N2CCc2ccccc2)c(OC)c1 (centres undefined) | -1% | 0% | -24 | . | -12% | -7
O=C1COc2ccc(-c3csc(=Nc4ccc(OC(F)F)cc4)n3CC3CCCO3)cc2N1 (centres undefined) | -24% | ? | -18 | ? | ? | -4
O=C(O)C1CCCCC1C(=O)Nc1nc(-c2ccc(Cl)s2)cs1 (centres undefined) | 0% | 34% | 2 | -17% | 20% | -1
CC(=O)c1cc2c(cc1NC(=O)c1ccco1)OCCO2 | 15% | 2% | 15 | ? | -23% | 10
